Results taken from PubChem BioAssay AID1159580 (chemical genetic matrix, 2015).
Among all 5,500 compounds or so, about 2,000 (36%) were called active. Another 18% or so got no clear call; they are omitted. No stated cut-off is given here; in the data, active means normalized growth mostly below about 0.91 (no sharp cut-off); inconclusive means no clear call, values can overlap the other calls; inactive means mostly above about 0.92. This is one part of the list.

Assay: chemical genetic growth profiling, strain panel (AID 1159580);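 further: tested at 20 µM; growth read once vehicle control cultures reached saturation at 30 °C; 1 = growth at the plate median or of vehicle wells; lower values mean less growth of the strain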
Details: S. cerevisiae deletion strains, growth OD
[1] = locus YAL013W, strain DEP1, hits give low values
[2] = locus YAL040C, strain CLN3, hits give low values
[3] = locus YCL061C, strain MRC1 (second series), hits give low values
[4] = locus YDR150W, strain NUM1, hits give low values
[5] = locus YDR363W, strain ESC2, hits give low values
[6] = locus YER002W, strain NOP16, hits give low values
[7] = locus YGR078C, strain PAC10, hits give low values
[8] = locus YMR307W, strain GAS1, hits give low values
[9] = locus YNL175C, strain NOP13, hits give low values
[10] = locus YNL197C, strain WHI3, hits give low values
[11] = locus YNL224C, strain SQS1, hits give low values
[12] = locus YNL322C, strain KRE1, hits give low values
[13] = locus YOR083W, strain WHI5 (second series), hits give low values
[14] = locus YPL055C, strain LGE1, hits give low values
[15] = locus YPL241C, strain CIN2, hits give low values
[16] = locus YJR075W, strain HOC1, hits give low values
[17] = locus YMR263W, strain SAP30, hits give low values

Measured: normalized growth

OC[C@H]1O[C@@H](n2cnc3c(N[C@H]4CC5CCC4C5)ncnc32)[C@H](O)[C@@H]1O (stereo partly drawn)
inactive: [1] 1 | [2] 1.02 | [3] 1.01 | [4] 1.01 | [5] 1 | [6] 1.02 | [7] 1.03 | locus YGR229C, strain SMI1, hits give low values 0.938 | [8] 0.999 | locus YNL128W, strain TEP1, hits give low values 0.992 | [9] 1.01 | [10] 0.994 | [11] 0.974 | [12] 1.01 | [13] 1.04 | [14] 1.03 | [15] 1.01

CCCn1c(=O)c2[nH]c(C3CCCC3)nc2n(CCCOC(=O)c2ccc(S(=O)(=O)F)cc2)c1=O
inactive: [1] 0.992 | [2] 0.987 | [3] 1.01 | [5] 0.998 | [6] 1 | [7] 1.02 | [16] 0.994 | [17] 0.999 | [9] 1.01 | [10] 1 | [11] 1.01 | [13] 0.995 | [14] 1.01

CCOC(=O)C1C(c2cccnc2)C(C(=O)OCC)C(O)(C(F)(F)F)NC1(O)C(F)(F)F (stereo not drawn)
inactive: [1] 1 | locus YBR229C, strain ROT2, hits give low values 1 | locus YCL061C, strain MRC1, hits give low values 1.02 | locus YDL101C, strain DUN1, hits give low values 1 | [4] 0.985 | locus YEL061C, strain CIN8, hits give low values 0.985 | [7] 1.01 | locus YHR030C, strain SLT2, hits give low values 1.01 | locus YHR087W, strain rtc3, hits give low values 1.01 | locus YJR043C, strain POL32, hits give low values 0.996 | [16] 1.03 | locus YKL190W, strain CNB1, hits give low values 1.01 | locus YLR039C, strain RIC1, hits give low values 1.05 | locus YLR058C, strain SHM2 (second series), hits give low values 1.01 | locus YLR085C, strain ARP6, hits give low values 1.01 | locus YLR262C, strain YPT6, hits give low values 1.02 | locus YML094W, strain GIM5, hits give low values 0.965 | locus YMR219W, strain ESC1, hits give low values 1.01 | [17] 1.04 | [8] 0.995 | locus YNL153C, strain GIM3, hits give low values 1.01 | locus YNL298W, strain CLA4 (second series), hits give low values 1 | [12] 0.994 | locus YNR030W, strain Alg12, hits give low values 1 | locus YOL006C, strain TOP1, hits give low values 0.963 | [14] 1 | [15] 1.02 | locus YPR135W, strain CTF4, hits give low values 0.982
